Assay [1] addresses Cytochrome P450 3A4 (Homo sapiens) (UniProt P08684). Description: qHTS Assay for Inhibitors and Substrates of Cytochrome P450 3A4 (AID 884). Note: nearly all actives have a fitted effect of over 50% in size. Note: potency is the fitted concentration of half-maximal effect. A digest of the protocol: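 Luminescent readout of luciferin produced by CYP3A4 (20 nM) dealkylation of Luciferin-PPXE, 25 uM (its KM). NADPH-driven reaction ran 60 min at RT after 10 min compound preincubation; data scaled to 57 uM ketoconazole as 100% inhibition.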
For orientation: qHTS replaces the single test concentration by a dilution series.

Assay [2] concerns the target DNA dC->dU-editing enzyme APOBEC-3G (Homo sapiens) (UniProt Q9HC16). Description: qHTS for inhibitors of Vif-A3G interactions: Validation (AID 588379). Note: 0% is about no effect. Summed up:
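Yellow fluorescence (Ex 488, Em 500-530) of Vif-coexpressing HeLa A3G-eYFP cells, scanned by Acumen cytometer, reports blocked A3G degradation. Cells plated at 700/well overnight at 37 deg C before compound addition, then a further overnight compound incubation at 37 deg C.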

The target of assay [3] is Cytochrome P450 3A4 (Homo sapiens) (UniProt P08684). Kind of assay: qHTS Assay for Activators of Cytochrome P450 3A4 (AID 885). Note: nearly all actives have a fitted effect of over 65% in size. Summed up: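 Luminescent readout of luciferin formed from 25 uM Luciferin-PPXE (KM level) by 20 nM CYP3A4 in 200 mM KPO4, with 60 min NADPH-driven reaction at room temperature after 10 min compound exposure. Ketoconazole (57 uM) defined 100% inhibition.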

In assay [4] the target is Estrogen receptor (Homo sapiens) (UniProt P03372). Kind of assay: qHTS assay for small molecule antagonists of estrogen receptor alpha signaling (AID 588513; active = well fitted curve in the direction sought with a large enough effect in the signal ratio, with a control signal flat, not every such curve was filed as active; the % refers to the signal ratio; note: % is set by controls: 0 for no effect and ±100 for the full control effect). A digest of the protocol: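 Fluorescence from CCF4 substrate after 2 h at room temperature gave reporter activity; cells had been exposed to compound and 0.5nM 17-beta-estradiol for 18 h at 37 C. Hill-equation fitting yielded IC50 and maximal response.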

For assay [5] the target is unchanged. Description: qHTS assay for small molecule agonists of estrogen receptor alpha signaling (AID 588514; calls by dose curve;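 note: 0% = vehicle only and 100% = reference agonist; nearly all actives have a fitted effect of over 70% in size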). A digest of the protocol:
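EC50 and efficacy came from Hill fits of beta-lactamase reporter signal (CCF4 dye, 2 h at room temperature) scaled between DMSO and 20 nM 17-beta-estradiol. Agonist mode: HEK293 ER-alpha-UAS-bla cells in charcoal/dextran-stripped serum medium, 18 h compound exposure at 37 C.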

The target in assay [6] is Androgen receptor (Homo sapiens) (UniProt P10275). Kind of assay: qHTS assay for small molecule agonists of androgen receptor signaling (AID 588515; active = well fitted curve in the direction sought with a large enough effect in the signal ratio, with a control signal flat; the % refers to the signal ratio; note: % is set by controls: 0 for no effect and ±100 for the full control effect). Particulars: AR-UAS-bla HEK293, beta-lactamase ratio, agonist 16 h; activation: stronger effect = higher value. A digest of the protocol: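 Stimulation of an AR-responsive β-lactamase reporter in GripTite HEK293 cells was measured after 16 h compound exposure at 37 °C, via CCF4 fluorescence after 2 h RT. EC50 from Hill fits, normalized to R1881 at 30 nM.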

For assay [7] the target is unchanged. Kind of assay: qHTS assay for small molecule antagonists of androgen receptor signaling (AID 588516; active = well fitted curve in the direction sought with a large enough effect in the signal ratio, with a control signal flat, not every such curve was filed as active; the % refers to the signal ratio; note: % is set by controls: 0 for no effect and ±100 for the full control effect). A digest of the protocol: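 Cells were plated and incubated 5 h, compounds added in titration, then R1881 (10 nM final) as agonist. After 16 h at 37 C, CCF4 substrate was loaded for 2 h at room temperature and fluorescence measured.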
In assay [8] the target is Bile acid receptor (Homo sapiens) (UniProt Q96RI1). Kind of assay: qHTS assay for small molecule antagonists of farnesoid X receptor signaling (AID 588526; calls by dose curve; note: % is set by controls: 0 for no effect and ±100 for the full control effect). Summed up: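 Beta-lactamase reporter antagonist mode: HEK293T FXR-UAS-bla cells, titrated compound, CDCA stimulation, 16 h 37 C, CCF4 dye 2 h RT. Data normalized to CDCA 50 uM and DMSO; Hill-fit IC50.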
Assay [9] concerns the target Glucocorticoid receptor (Homo sapiens) (UniProt P04150). Description: qHTS assay for small molecule agonists of glucocorticoid receptor signaling (AID 588532; active = well fitted curve in the direction sought with a large enough effect in the signal ratio, with a control signal flat; the % refers to the signal ratio;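 note: 100% = dexamethasone at 0.1 µM and 0% = DMSO only wells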). As to conditions: HeLa MMTV-bla, beta-lactamase ratio, agonist, 18 h; stronger effect = higher value; percent of dexamethasone control, DMSO zero. A digest of the protocol:
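Agonist-mode qHTS: GRE-driven beta-lactamase in HeLa cells exposed 18 h to titrated compounds (up to 92 uM), then CCF4 ratio read after 2 h at RT; Hill-fitted EC50, efficacy relative to 0.1 uM dexamethasone.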

For assay [10] the target is unchanged. Description: qHTS assay for small molecule antagonists of glucocorticoid receptor signaling (AID 588533; active = well fitted inhibition curve with a large enough effect in the signal ratio, with a control signal flat, not every such curve was filed as active; the % refers to the signal ratio). A digest of the protocol:
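Antagonist-mode qHTS: compound titrations added to GRE-bla HeLa cells, then dexamethasone 2 nM final; 18 h, 37 C. CCF4 FRET fluorescence normalized to dexamethasone and DMSO; IC50 from Hill fit.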

Assay [11] can be described thus: qHTS assay for small molecule antagonists of peroxisome proliferator-activated receptor delta signaling (AID 588535; active = well fitted inhibition curve with a large enough effect in the signal ratio, with a control signal flat, not every such curve was filed as active; the % refers to the signal ratio;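 for max response: cells co-treated with a PPAR-delta agonist as stimulator during compound exposure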). As to conditions: HEK293T PPARd-UAS-bla, beta-lactamase FRET ratio, 18 h; 460 nm channel. A digest of the protocol: (§1)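 Titrations were run on PPAR-delta-UAS-bla HEK293T cells in charcoal/dextran-stripped serum, incubated 18 h at 37 C. CCF4 fluorescence (460/530 nm) after 2 h RT; Hill equation yields IC50 and maximal response.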

Assay [12] addresses Peroxisome proliferator-activated receptor delta (Homo sapiens) (UniProt Q03181). The assay is described as above. Summed up: as §1
Assay [13] concerns the target Vitamin D3 receptor (Homo sapiens) (UniProt P11473). Kind of assay: qHTS assay for small molecule antagonists of vitamin D receptor signaling (AID 588541; calls by dose curve). Summed up:
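Antagonist-mode beta-lactamase reporter assay: HEK293T VDR-UAS-bla cells were exposed to titrated compound alongside 1-alpha,25-dihydroxyvitamin D3 at 3 nM final for 16 h. Values were normalized to the 50 nM agonist control and DMSO basal, with IC50 and efficacy from Hill equation fits.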

A short description of assay [14]: qHTS assay for small molecule agonists of retinoid X receptor alpha signaling (AID 588544; calls by dose curve;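 for activation: 0% = DMSO basal wells and 100% = reference agonist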). As to conditions: HEK293T RXRa-UAS-bla, beta-lactamase reporter, 18 h; 530 nm emission.
The target of assay [15] is Retinoic acid receptor RXR-alpha (Homo sapiens) (UniProt P19793). Described as above.
Assay [16] concerns the target Thyroid hormone receptor beta (Homo sapiens) (UniProt P10828). Kind of assay: qHTS assay for small molecule agonists of thyroid hormone receptor beta signaling (AID 588545; calls by dose curve). A digest of the protocol: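 HEK 293 TR-UAS-bla; agonist mode; 18 hrs, 37 C; CCF4, ex 405/em 460 and 530 nm; norm. T3 10 nM = 100%, DMSO = 0%; Hill fit → EC50, efficacy.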
The nature of assay [17]: qHTS assay for small molecule antagonists of retinoid X receptor alpha signaling (AID 588546; active = well fitted inhibition curve with a large enough effect in the signal ratio, with a control signal flat, not every such curve was filed as active; the % refers to the signal ratio). Particulars: HEK293T RXRa-UAS-bla, beta-lactamase ratio, antagonist mode; measured here: W530 green channel, cytotoxicity proxy. A digest of the protocol: (§2)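 Beta-lactamase reporter inhibition, read as CCF4 fluorescence ratio (ex 405, em 460/530 nm) after 2 h at RT. HEK293T UAS-bla cells, 2500/well, were stimulated with 9-cis-RA at 500 or 100 nM final alongside test compound for 18 h at 37 C.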

Assay [18] deals with Retinoic acid receptor RXR-alpha (Homo sapiens) (UniProt P19793). Described as above. As to conditions: HEK293T RXRa-UAS-bla, beta-lactamase ratio, antagonist mode. Summed up:
as §2

Assay [19] in a line: qHTS assay for small molecule activators of the p53 signaling pathway (AID 651743; active = well fitted activation curve with a large enough effect in the signal ratio, not every such curve was filed as active; the % refers to the signal ratio; note: series mostly up to about 92 µM; % of control where 0% means no effect). Particulars: HCT-116 p53RE-bla, beta-lactamase FRET ratio, 16 h; activation: stronger effect = higher value. Summed up: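 After 16 hours compound treatment at 37 C, HCT-116 cells stably expressing p53RE-driven beta-lactamase were loaded with LiveBLAzer B/G FRET substrate for 2 hours at room temperature. Fluorescence intensity served as the p53 activation read-out.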

Assay [20] in a line: qHTS assay for small molecule activators of the nuclear factor-kappa B (NF-kB) signaling pathway (AID 651749; active = well fitted activation curve with a large enough effect in the signal ratio; the % refers to the signal ratio; note: series mostly up to about 77 µM; % of control where 0% means no effect). As to conditions: NF-kB-bla ME-180 cells, beta-lactamase FRET ratio, 16 h; activation: stronger effect = higher value. A digest of the protocol:
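Activation measured after 16 hr compound treatment at 37C, 5% CO2, of 2,000 ME-180 cells/well stably expressing an NF-kB response element–driven beta-lactamase reporter, via FRET-disruption fluorescence.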

Assay [21] concerns the target Peroxisome proliferator-activated receptor alpha (Homo sapiens) (UniProt Q07869). Description: qHTS assay for small molecule agonists of the peroxisome proliferator-activated receptor alpha (PPARalpha) signaling pathway (AID 651778). Note: % of control where 0% means no effect. As to conditions: PathHunter PPARalpha complementation, chemiluminescence, 6 h; max response: stronger effect = higher value. A digest of the protocol:
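Chemiluminescence from complemented enzyme reported PPARalpha activation in cells after 6 hr of compound treatment at 37 C. The detection reagent was incubated for 60 min at room temperature, and compounds were scored as agonists.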

Assay [22] in a line: qHTS assay for small molecule agonists of the antioxidant response element (ARE) signaling pathway measured by Nrf2-dependant transcriptional activity (AID 720636; active = well fitted curve in the direction sought with a large enough effect in the repeat runs; an effect the other way counts as inactive or inconclusive;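 note: HepG2 cells with an ARE-driven luciferase reporter; % of control where 0% means no effect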). A digest of the protocol: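 First, ARE-luc HepG2 cells attached for 6 hr at 37 C in 1% dialyzed FBS medium. Next, compound or DMSO was added and incubated 16 hr. Finally, ONE-Glo reagent was added and luminescence measured after 30 min.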

A short description of assay [23]: qHTS assay for small molecule agonists of the antioxidant response element (ARE) signaling pathway measured by Nrf2-dependant transcriptional activity - cell viability counter screen (AID 720653; active = well fitted curve in the direction sought with a large enough effect in the repeat runs; an effect the other way counts as inactive or inconclusive; note: % is set by controls: 0 for no effect and ±100 for the full control effect). Particulars: ARE-bla HepG2 viability, CellTiter-Glo ATP luminescence, 16 h; max response: stronger effect = lower value. A digest of the protocol: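 Cytotoxicity counter screen: intracellular ATP quantified by CellTiter-Glo luminescence in the same ARE-bla HepG2 plates, after 16 h compound exposure and a 2 h beta-lactamase substrate step.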

Assay [24] can be described thus: qHTS assay for cell viability of HEK293 cells (AID 743288). Note: % is set by controls: 0 for no effect and ±100 for the full control effect; nearly all actives have a fitted effect of over 50% in size. Particulars: ATP luminescence (CellTiter-Glo), 18 h; max response: stronger effect = lower value. Summed up:
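Viable-cell counts were inferred from luciferase-based ATP content in HEK293 cells seeded at 2,000/well, pre-incubated ≥5 h, then dosed with DMSO-solubilised compounds for 18 h at 37 C.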

Assay [25] is described as follows: qHTS assay for cell viability of the p53RE-bla HCT-116 cell line (AID 743292). Note: % is set by controls: 0 for no effect and ±100 for the full control effect; nearly all actives have a fitted effect of over 55% in size. A digest of the protocol: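 Quantitative high-throughput format: compounds in DMSO were pinned onto p53RE-bla HCT-116 cells (4,000/well) and incubated 16 h at 37 C. Total intracellular ATP, read by CellTiter-Glo luminescence, reflects viable cell number.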
For assay [26], the target named is Nuclear receptor subfamily 1 group I member 2 (Rattus norvegicus) (UniProt Q9R1A7). Kind of assay: qHTS assay for small molecule activators of the rat pregnane X receptor (rPXR) signaling pathway (AID 651751; call rule not given here; note: 0% is about no effect). As to conditions: rPXR reporter cells, luciferase (One-Glo), 24 h.
Assay [27] can be described thus: qHTS assay for small molecule activators of the human pregnane X receptor (PXR) signaling pathway (AID 720659; call rule not given here; note: 0% is about no effect).

Records with an inconclusive call do not appear. Active and inactive are the calls of the source. Unless noted, calls come from the whole dose curve; as a rule, active = well fitted curve in the direction sought with a large enough effect; inconclusive = small, poorly fitted or top-dose-only effect, or another doubt; inactive = no such curve, though single readings can be large; an effect the other way counts as inactive or inconclusive.

Sequence of Cytochrome P450 3A4 (Homo sapiens) (P08684 whole entry, looked up): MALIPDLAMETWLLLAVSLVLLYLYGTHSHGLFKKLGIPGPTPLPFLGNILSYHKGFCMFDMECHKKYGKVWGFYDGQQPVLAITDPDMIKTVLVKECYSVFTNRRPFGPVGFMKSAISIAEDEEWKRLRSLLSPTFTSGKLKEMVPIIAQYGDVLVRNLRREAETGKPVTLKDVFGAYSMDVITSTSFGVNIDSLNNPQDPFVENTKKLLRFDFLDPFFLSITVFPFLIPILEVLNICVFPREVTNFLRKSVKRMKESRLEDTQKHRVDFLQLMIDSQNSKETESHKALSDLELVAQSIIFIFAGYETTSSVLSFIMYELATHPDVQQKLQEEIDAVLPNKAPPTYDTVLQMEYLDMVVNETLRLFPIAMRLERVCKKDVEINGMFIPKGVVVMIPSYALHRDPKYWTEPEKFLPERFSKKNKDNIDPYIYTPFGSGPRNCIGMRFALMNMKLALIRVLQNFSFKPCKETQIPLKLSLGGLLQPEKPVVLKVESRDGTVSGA
Sequence of DNA dC->dU-editing enzyme APOBEC-3G (Homo sapiens) (Q9HC16 whole entry, looked up): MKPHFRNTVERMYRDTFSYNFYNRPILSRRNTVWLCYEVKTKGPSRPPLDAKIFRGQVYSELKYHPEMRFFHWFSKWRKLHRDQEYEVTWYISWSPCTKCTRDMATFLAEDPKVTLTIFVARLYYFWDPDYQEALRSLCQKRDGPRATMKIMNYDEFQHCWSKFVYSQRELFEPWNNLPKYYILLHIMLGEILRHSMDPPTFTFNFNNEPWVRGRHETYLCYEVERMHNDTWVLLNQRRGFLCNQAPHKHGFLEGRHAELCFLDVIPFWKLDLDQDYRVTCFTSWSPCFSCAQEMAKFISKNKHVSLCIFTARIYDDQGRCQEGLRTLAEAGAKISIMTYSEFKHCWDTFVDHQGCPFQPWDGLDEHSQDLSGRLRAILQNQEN
Sequence of Estrogen receptor (Homo sapiens) (P03372 whole entry, looked up): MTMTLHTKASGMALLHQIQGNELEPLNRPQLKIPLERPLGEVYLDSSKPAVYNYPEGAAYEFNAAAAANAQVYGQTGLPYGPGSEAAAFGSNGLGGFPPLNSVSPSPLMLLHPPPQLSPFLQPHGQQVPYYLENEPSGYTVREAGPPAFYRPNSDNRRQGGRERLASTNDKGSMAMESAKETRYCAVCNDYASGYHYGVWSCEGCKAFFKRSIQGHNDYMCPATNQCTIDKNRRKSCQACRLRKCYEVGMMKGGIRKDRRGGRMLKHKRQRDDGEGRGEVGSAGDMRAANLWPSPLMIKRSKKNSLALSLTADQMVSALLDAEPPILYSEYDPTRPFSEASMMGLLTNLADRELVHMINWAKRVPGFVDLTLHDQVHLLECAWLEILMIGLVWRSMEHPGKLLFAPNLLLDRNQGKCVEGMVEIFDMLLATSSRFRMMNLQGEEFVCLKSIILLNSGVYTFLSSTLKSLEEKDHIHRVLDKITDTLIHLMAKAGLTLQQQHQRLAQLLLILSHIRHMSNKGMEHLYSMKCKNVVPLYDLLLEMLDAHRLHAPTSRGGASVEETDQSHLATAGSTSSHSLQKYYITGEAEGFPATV
Sequence of Androgen receptor (Homo sapiens) (P10275 whole entry, looked up): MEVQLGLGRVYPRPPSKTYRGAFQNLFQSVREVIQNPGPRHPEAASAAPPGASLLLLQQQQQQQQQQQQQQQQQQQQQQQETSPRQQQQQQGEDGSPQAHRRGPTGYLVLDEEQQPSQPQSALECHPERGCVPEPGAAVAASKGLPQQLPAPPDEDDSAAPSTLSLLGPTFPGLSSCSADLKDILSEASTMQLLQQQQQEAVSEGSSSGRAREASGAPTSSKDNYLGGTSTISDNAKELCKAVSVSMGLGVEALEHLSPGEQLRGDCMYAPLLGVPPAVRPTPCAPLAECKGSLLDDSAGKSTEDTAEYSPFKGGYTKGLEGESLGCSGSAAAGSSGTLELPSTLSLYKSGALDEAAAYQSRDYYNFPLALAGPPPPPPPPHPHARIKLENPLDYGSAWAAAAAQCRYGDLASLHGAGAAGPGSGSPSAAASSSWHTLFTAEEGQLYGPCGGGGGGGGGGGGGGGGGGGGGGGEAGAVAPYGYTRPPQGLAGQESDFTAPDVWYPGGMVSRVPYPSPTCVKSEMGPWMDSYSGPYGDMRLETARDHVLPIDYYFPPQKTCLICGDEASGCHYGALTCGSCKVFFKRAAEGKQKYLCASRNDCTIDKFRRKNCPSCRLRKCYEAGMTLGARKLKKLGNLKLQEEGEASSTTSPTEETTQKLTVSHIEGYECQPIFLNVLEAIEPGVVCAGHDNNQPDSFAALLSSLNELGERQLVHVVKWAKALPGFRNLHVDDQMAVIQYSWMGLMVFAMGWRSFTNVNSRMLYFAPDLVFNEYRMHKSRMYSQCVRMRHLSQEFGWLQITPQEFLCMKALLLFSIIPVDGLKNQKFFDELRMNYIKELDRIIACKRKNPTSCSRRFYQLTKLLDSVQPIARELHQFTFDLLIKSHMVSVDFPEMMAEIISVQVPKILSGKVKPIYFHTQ
Sequence of Retinoic acid receptor RXR-alpha (Homo sapiens) (P19793 whole entry, looked up): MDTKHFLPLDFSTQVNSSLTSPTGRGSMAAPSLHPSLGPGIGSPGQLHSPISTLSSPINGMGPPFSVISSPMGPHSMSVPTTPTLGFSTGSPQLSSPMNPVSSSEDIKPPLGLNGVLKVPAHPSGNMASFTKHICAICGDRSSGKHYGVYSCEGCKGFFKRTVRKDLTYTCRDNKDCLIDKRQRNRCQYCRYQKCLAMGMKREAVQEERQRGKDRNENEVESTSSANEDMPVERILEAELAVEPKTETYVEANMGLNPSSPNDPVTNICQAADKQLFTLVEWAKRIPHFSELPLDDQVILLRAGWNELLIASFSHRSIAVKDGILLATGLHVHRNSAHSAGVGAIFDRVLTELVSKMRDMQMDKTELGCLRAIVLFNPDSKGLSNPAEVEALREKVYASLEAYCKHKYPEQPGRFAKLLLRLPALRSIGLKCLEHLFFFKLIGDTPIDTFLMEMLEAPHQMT
Sequence of Glucocorticoid receptor (Homo sapiens) (P04150 whole entry, looked up): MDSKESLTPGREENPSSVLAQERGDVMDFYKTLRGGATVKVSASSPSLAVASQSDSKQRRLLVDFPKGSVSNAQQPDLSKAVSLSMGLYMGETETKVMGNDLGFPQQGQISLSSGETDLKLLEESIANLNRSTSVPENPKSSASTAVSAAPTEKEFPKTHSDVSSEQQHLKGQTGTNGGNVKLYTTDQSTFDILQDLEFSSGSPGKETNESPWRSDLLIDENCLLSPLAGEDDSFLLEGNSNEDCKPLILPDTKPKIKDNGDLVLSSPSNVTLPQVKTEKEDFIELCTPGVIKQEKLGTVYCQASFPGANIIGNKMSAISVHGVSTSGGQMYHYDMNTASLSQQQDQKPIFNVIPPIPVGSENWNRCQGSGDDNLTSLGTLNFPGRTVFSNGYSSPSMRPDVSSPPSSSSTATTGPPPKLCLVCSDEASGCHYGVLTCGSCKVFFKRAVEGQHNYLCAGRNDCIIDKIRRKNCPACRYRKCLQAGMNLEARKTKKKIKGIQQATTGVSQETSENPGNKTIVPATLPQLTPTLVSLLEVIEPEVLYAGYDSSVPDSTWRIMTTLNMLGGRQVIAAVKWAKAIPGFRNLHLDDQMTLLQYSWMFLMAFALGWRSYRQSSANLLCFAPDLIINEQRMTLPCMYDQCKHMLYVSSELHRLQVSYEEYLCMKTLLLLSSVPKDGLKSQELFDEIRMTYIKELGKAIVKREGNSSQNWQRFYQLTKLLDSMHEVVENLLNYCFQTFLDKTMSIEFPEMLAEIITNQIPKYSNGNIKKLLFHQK
Sequence of Peroxisome proliferator-activated receptor delta (Homo sapiens) (Q03181 whole entry, looked up): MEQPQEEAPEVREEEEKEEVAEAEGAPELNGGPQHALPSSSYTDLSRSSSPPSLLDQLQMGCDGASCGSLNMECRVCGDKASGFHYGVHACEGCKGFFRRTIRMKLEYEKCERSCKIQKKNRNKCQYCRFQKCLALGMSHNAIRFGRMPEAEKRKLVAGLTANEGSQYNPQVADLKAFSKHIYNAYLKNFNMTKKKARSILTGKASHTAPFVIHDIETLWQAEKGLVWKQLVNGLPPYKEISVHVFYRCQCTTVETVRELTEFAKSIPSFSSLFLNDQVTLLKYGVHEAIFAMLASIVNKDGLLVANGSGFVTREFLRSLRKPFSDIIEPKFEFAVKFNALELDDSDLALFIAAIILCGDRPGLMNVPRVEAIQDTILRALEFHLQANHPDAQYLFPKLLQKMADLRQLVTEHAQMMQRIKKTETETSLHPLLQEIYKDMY
Sequence of Vitamin D3 receptor (Homo sapiens) (P11473 whole entry, looked up): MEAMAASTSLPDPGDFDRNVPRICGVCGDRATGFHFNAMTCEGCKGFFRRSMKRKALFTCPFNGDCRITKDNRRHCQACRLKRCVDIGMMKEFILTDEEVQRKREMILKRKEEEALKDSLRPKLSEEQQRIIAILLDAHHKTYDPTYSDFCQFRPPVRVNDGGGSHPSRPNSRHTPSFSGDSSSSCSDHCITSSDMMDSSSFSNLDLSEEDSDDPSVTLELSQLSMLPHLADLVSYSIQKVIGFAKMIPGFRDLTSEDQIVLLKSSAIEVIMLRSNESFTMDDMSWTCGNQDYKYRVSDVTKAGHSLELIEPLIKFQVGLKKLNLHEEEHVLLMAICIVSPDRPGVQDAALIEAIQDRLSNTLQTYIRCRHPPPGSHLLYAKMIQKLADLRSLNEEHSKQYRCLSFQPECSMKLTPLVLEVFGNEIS
Sequence of Thyroid hormone receptor beta (Homo sapiens) (P10828 whole entry, looked up): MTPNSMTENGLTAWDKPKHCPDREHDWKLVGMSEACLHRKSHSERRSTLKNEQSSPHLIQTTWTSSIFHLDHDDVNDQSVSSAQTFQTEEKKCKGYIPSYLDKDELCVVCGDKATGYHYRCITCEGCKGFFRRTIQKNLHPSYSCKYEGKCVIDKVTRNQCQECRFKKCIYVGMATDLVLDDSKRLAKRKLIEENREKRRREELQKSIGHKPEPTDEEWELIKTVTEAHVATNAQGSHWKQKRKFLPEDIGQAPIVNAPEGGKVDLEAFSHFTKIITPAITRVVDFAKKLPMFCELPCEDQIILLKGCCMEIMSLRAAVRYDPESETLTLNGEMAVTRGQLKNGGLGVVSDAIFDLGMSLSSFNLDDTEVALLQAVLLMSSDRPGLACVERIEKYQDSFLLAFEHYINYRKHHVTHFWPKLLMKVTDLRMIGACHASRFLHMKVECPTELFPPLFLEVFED

As to `CC(=O)Oc1ccc(/C=C/C(=O)CC2OC(Oc3cc(OC(C)=O)c4c(c3)O[C@@H](c3ccc(OC(C)=O)cc3)CC4=O)C(OC(C)=O)C(OC(C)=O)C2OC(C)=O)cc1` (some centres not stated), the Potency entry in [1] and in assay [2] was “inactive” throughout.
Take `O=C(Cc1ccc(Cl)cc1)c1c(O)cc(O)cc1O`: the Potency in assay [1] was 5.01 µM (active). The Potency entry in [3] and in assay [2] was “inactive” each time.
Consider `C[Si](Cl)(Cl)c1ccccc1`, for which the Potency result in assay [4], in assay [5], in assay [8], in [10], in [12] and in assay [13] was “inactive” throughout. The Potency entry in [15], in assay [16], in assay [22] and in assay [25] was “inactive” in each case. For the same molecule, the activation in assay [6] is 5.21% (inactive); in assay [9], 17.8% (inactive); in assay [19] it was -1.52% (inactive); in [20], 0.494% (inactive). Besides, the result in assay [7] and in [27] was inactive. In addition, the max response is 44.2% in [11]; -17.5% in assay [14]; -2.11% in [17]; -4.88% (inactive) in assay [18]; -2.64% (inactive) in assay [21]; -14.9% (inactive) in assay [23]. Besides, the figures for the max response in assay [24] and in assay [26] were -2.42% (inactive) and -3.28% (inactive), respectively.
Consider `CC(C)=CCC/C(C)=C/COc1c2occc2cc2ccc(=O)oc12`, for which the Potency in assay [1] is 1.26 µM (active). Moreover, the Potency entry in [3] and in assay [2] was “inactive” throughout.

The record behind these values is PubChem BioAssay (NCATS).
